The record followed here is PubChem BioAssay (Tox21).

Values joined by “and” are separate entries in the source; they are usually repeats but may differ in a detail not shown here. Equal values may be shown once. Results filed as inconclusive are left out. Some compounds were tested as several samples or in several runs, with calls that do not always agree. Active and inactive are the calls of the source. Unless noted, calls follow the shape of the dose curve; as a rule, active = well fitted curve in the direction sought with a large enough effect in the repeat runs; inconclusive = weak or mixed curves; inactive = no such curve, though single readings can be large; an effect the other way counts as inactive or inconclusive.

Assay [1] concerns the target Thyrotropin receptor (Homo sapiens) (UniProt P16473). As to the kind of experiment: qHTS assay to identify small molecule antagonists of the thyroid stimulating hormone receptor (TSHR) signaling pathway (AID 1259385; calls by dose curve; also: % is scaled to controls: 0 for no effect and ±100 for the full control effect; nearly all actives have a fitted effect of over 20% in size). The method in brief:
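TSHR-HEK293 cells (800/well) plated 18 h, then compounds with Ro20-1724 and TSH at 1.5 ng/mL final, 30 min at room temperature. cAMP quantified by HTRF (cAMP-d2/anti-cAMP-cryptate, 1 h); 15 concentrations in triplicate.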
On the technique in general: In qHTS, concentration-response curves come from the screen itself.

Assay [2] is described as follows: qHTS assay to identify small molecule agonists of the estrogen receptor alpha (ER-alpha) signaling pathway in the presence of an antagonist - cell viability counter screen (AID 1259386).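 Also: cells exposed to compounds for 22 h at 37 °C before the viability read; nearly all actives have a fitted effect of over 30% in size.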 Also: potency is read from the fitted curve at half-maximal effect. The method in brief:
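ICI-182,780 at 10.0nM final accompanies the compound titration (15 concentrations, 22hr, 37C) on VM7Luc4E2 cells. The CellTiter-Fluor fluorescence readout runs in the same wells as the luciferase assay.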

For assay [3], the target named is Progesterone receptor (Homo sapiens) (UniProt P06401). As to the kind of experiment: qHTS assay to identify small molecule antagonists of the progesterone receptor (PR) signaling pathway (AID 1346795; active = well fitted inhibition curve with a large enough effect in the signal ratio in the repeat runs, not every such curve was filed as active; the % refers to the signal ratio; also: potency is read from the fitted curve at half-maximal effect). The method in brief: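 Beta-lactamase reporter, HEK293T PR-UAS-bla line; 2% charcoal-stripped FBS; 6 hr pre-incubation, 37C/5% CO2. Compound + R5020 1 nM final, 16 hr. LiveBLAzer B/G FRET substrate, 2 hr RT; fluorescence intensity read.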
Chain of Progesterone receptor (Homo sapiens) (P06401 whole entry, looked up): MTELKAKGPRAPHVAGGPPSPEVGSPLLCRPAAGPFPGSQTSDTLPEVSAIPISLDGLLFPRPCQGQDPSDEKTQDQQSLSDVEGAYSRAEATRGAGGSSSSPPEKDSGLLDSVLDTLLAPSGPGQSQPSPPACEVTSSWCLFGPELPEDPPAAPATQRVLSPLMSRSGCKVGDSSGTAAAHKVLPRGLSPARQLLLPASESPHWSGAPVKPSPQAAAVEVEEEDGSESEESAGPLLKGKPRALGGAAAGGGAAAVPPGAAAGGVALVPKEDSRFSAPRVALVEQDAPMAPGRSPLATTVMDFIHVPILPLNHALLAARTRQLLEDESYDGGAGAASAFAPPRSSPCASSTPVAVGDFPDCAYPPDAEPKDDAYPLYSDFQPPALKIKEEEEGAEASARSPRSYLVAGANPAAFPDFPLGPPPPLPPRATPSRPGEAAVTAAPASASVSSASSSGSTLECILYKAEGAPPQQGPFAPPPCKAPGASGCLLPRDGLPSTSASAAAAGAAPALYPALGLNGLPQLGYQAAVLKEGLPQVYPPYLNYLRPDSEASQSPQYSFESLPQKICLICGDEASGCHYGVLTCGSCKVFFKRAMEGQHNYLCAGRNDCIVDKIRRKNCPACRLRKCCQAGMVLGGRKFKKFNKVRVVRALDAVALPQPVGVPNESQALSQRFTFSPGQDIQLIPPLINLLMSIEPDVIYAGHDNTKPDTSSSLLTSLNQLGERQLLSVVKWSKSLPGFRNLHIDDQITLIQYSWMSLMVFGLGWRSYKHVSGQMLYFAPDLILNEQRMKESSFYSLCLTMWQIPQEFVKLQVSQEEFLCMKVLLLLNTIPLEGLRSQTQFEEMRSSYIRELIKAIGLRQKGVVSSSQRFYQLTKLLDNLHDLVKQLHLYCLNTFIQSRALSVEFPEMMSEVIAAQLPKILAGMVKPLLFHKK

Assay [4] is described as follows: qHTS assay to identify small molecule antagonists of the TGF-beta/Smad signaling pathway - cell viability counter screen (AID 1346824). Also: % is scaled to controls: 0 for no effect and ±100 for the full control effect; nearly all actives have a fitted effect of over 50% in size. The method in brief: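 SBE-bla HEK 293T cells, incubated overnight, then compound plus 0.25 ng/mL TGF-beta1 (stock added) for 5 hr at 37 C. Viability was read in the same wells by CellTiter-Glo luminescence after 30 min at room temperature.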

Assay [5] in a line: qHTS assay to identify small molecule agonists of the TGF-beta/Smad signaling pathway - cell viability counter screen (AID 1346829). Also: top concentration of the series differs between compounds; % is scaled to controls: 0 for no effect and ±100 for the full control effect; nearly all actives have a fitted effect of over 45% in size. The method in brief: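 Compound-treated SBE-bla HEK 293T cells (5 hr, 37 C) were assessed for viability with CellTiter-Glo in parallel with the reporter read.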
Assay [6] in a line: qHTS assay to identify small molecule agonists of the TGF-beta/Smad signaling pathway (AID 1346859; active = well fitted activation curve with a large enough effect in the signal ratio in the repeat runs, not every such curve was filed as active; the % refers to the signal ratio; also: series mostly up to about 77 µM; % is scaled to controls: 0 for no effect and ±100 for the full control effect). The method in brief: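 Read-out: fluorescence at 460 and 530 nm (405 nm excitation) after a 2 hr room-temperature incubation with beta-lactamase FRET substrate. SBE-bla HEK 293T cells had been treated with test compounds for 5 hr at 37 C.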
The target of assay [7] is Thyrotropin-releasing hormone receptor (Homo sapiens) (UniProt P34981). Description: qHTS assay to identify small molecule antagonists of the thyrotropin-releasing hormone receptor (TRHR) signaling pathway (AID 1346877; active = well fitted inhibition curve with a large enough effect in the repeat runs, not every such curve was filed as active; also: series mostly up to about 51 µM; % is scaled to controls: 0 for no effect and ±100 for the full control effect). The method in brief: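 Screening used HEK293 cells engineered with TRHR, with a brief 5 min room-temperature compound exposure preceding addition of TRH to 1 nM. The read-out was kinetic calcium-dye fluorescence, concentration-response from 15 doses in triplicate.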
Chain of Thyrotropin-releasing hormone receptor (Homo sapiens) (P34981 whole entry, looked up): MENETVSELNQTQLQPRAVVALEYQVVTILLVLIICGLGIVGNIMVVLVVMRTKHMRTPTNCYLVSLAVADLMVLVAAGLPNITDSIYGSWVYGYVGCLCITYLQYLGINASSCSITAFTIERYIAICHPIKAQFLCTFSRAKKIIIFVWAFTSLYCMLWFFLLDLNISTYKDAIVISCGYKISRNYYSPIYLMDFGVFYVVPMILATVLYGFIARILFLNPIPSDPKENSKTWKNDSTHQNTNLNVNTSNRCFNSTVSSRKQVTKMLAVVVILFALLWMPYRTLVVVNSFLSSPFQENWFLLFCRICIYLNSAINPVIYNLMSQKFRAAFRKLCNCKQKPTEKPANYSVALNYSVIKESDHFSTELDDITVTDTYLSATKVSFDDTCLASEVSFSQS

For assay [8] the target is unchanged. As to the kind of experiment: qHTS assay to identify small molecule agonists of the thyrotropin-releasing hormone receptor (TRHR) signaling pathway (AID 1346891; calls by dose curve;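 also: HEK293 cells expressing TRHR with calcium dye readout; series mostly up to about 58 µM; % is scaled to controls: 0 for no effect and ±100 for the full control effect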). The method in brief:
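HEK293/TRHR cells, 1500 per well, 18 h 37 °C; Ca dye 2 h 37 °C; pin-tool compound addition (agonist mode); kinetic fluorescence 3 min, 1 s reads; 15 concentrations, triplicate.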

Assay [9] in a line: Human pregnane X receptor (PXR) small molecule agonists, qHTS cell viability counter screen (AID 1346977). Also: nearly all actives have a fitted effect of over 50% in size. Also: potency is read from the fitted curve at half-maximal effect. The method in brief:
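Fluorescence read-out (CellTiter-Fluor) of viability in PXR-Luc HepG2 cells, multiplexed with the luciferase agonist read. Compounds in DMSO added after 5hr plating; 24hr total exposure at 37C, 5% CO2.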

A short description of assay [10]: Caspase-3/7 induction in CHO-K1 cells by small molecules, qHTS assay (AID 1346980). Also: nearly all actives have a fitted effect of over 15% in size. Also: potency is read from the fitted curve at half-maximal effect. The method in brief: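 Wild-type CHO-K1 cells exposed to compounds for 17hr at 37 C, 5% CO2. Caspase-3/7 activity then measured by Caspase-Glo 3/7 luminescence after 30min at room temperature.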
Assay [11] in a line: Caspase-3/7 induction in HepG2 cells by small molecules, qHTS cell viability counter screen (AID 1346981). Also: nearly all actives have a fitted effect of over 30% in size. Also: potency is read from the fitted curve at half-maximal effect. The method in brief:
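Multiplexed with the caspase-3/7 assay: HepG2 cells, 16 hr compound treatment, CellTiter-Fluor viability detection by fluorescence.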

Assay [12] concerns the target Nuclear receptor subfamily 1 group I member 2 (Homo sapiens) (UniProt O75469). Description: Human pregnane X receptor (PXR) small molecule agonists, qHTS assay (AID 1346982). Also: nearly all actives have a fitted effect of over 35% in size. Also: potency is read from the fitted curve at half-maximal effect. As to activation: % is scaled to controls: 0 for no effect and ±100 for the full control effect. The method in brief:
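We seeded PXR-Luc HepG2 cells in assay medium containing 5% charcoal-stripped FBS, added compounds 5 hr later, incubated 24 hr, and read luminescence with ONE-Glo reagent.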

Assay [13] can be described thus: qHTS assay to identify small molecule antagonists of the progesterone receptor (PR) signaling pathway - cell viability counter screen (AID 1346798). Also: nearly all actives have a fitted effect of over 50% in size. Also: potency is read from the fitted curve at half-maximal effect. The method in brief:
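Luminescence readout (CellTiter-Glo, 30 min, RT) of viability in PR-UAS-bla HEK293T cells exposed to compound and R5020 agonist for 16 hr at 37C, 5% CO2; run in the same wells as the beta-lactamase reporter read.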

Assay [14] is described as follows: qHTS assay to identify small molecule agonists of the progesterone receptor (PR) signaling pathway - cell viability counter screen (AID 1346799; calls by dose curve; also: nearly all actives have a fitted effect of over 45% in size; also: potency is read from the fitted curve at half-maximal effect). The method in brief: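 HEK293T PR-UAS-bla, 3,000 cells/well, 2% charcoal-stripped FBS; 6 h settle, compound 16 h at 37C/5% CO2; LiveBLAzer 2 h RT, then CellTiter-Glo 30 min RT, luminescence read.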
Assay [15] in a line: Caspase-3/7 induction in HepG2 cells by small molecules, qHTS assay (AID 1346978). Also: % is scaled to controls: 0 for no effect and ±100 for the full control effect; nearly all actives have a fitted effect of over 15% in size. The method in brief:
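Wild-type HepG2 cells, 2,000/well, settled 5 hr at 37 C and 5% CO2, then compound-treated for 17 hr; caspase-3/7 activity read by luminescent Caspase-Glo 3/7 after 30 min at room temperature.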

A short description of assay [16]: Caspase-3/7 induction in CHO-K1 cells by small molecules, qHTS cell viability counter screen (AID 1346979). Also: nearly all actives have a fitted effect of over 35% in size. Also: potency is read from the fitted curve at half-maximal effect. The method in brief:
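CHO-K1 wt, 1,500 cells/well; 5hr pre-incubation 37C/5% CO2; compound pin transfer (DMSO); 16hr exposure; CellTiter-Fluor added, 1hr, fluorescence read.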

In assay [17] the target is Nuclear receptor subfamily 1 group I member 2 (Rattus norvegicus) (UniProt Q9R1A7). Description: Rat pregnane X receptor (rPXR) activation by small molecules, qHTS assay (AID 1346983). Also: % is scaled to controls: 0 for no effect and ±100 for the full control effect; nearly all actives have a fitted effect of over 20% in size. The following applies: rPXR luciferase reporter cells, One-Glo luminescence, 24 h; stronger effect = higher value. The method in brief:
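Cell-based rPXR activation assay: rPXR cells, 2,000 per well, rested 5hr at 37 C, then exposed to compounds in DMSO for 24 hr at 37 C. Luciferase activity read by One-Glo luminescence after 30 min at room temperature.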

The target of assay [18] is Nuclear receptor subfamily 1 group I member 2 (Homo sapiens) (UniProt O75469). As to the kind of experiment: CYP3A4 induction through human pregnane X receptor (PXR) by small molecules, qHTS assay (AID 1346984). Also: % is scaled to controls: 0 for no effect and ±100 for the full control effect; nearly all actives have a fitted effect of over 40% in size. The method in brief:
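qHTS, concentration-response format: HepG2 DPX-2 line, PXR/CYP3A4-luc. Exposure 24 h, 37C. Substrate Luciferin-IPA 3uM final, 3 h. Detection One-Glo, 30 min RT.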

Assay [19] shares this target. Description: Human pregnane X receptor (PXR) activation by small molecules, qHTS assay (AID 1346985). Also: % is scaled to controls: 0 for no effect and ±100 for the full control effect; nearly all actives have a fitted effect of over 40% in size. The method in brief: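 DPX-2 cells (HepG2 co-transfected with a PXR response element and a CYP3A4-promoter luciferase construct) were seeded at 2,000 per well, rested 5 hr at 37C, then exposed to DMSO-dissolved compounds for 24 hr. Activation was read as luciferase luminescence.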

Assay [20] addresses Progesterone receptor (Homo sapiens) (UniProt P06401). Description: qHTS assay to identify small molecule agonists of the progesterone receptor (PR) signaling pathway (AID 1346784; calls by dose curve; also: % is scaled to controls: 0 for no effect and ±100 for the full control effect; nearly all actives have a fitted effect of over 30% in size). The method in brief: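 HEK 293T PR-UAS-bla reporter cells, 2% charcoal-stripped FBS; 6 hr settle at 37C/5% CO2, compound (DMSO) 16 hr, LiveBLAzer B/G FRET substrate 2 hr RT, fluorescence intensity read.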

Chain of Nuclear receptor subfamily 1 group I member 2 (Homo sapiens) (O75469 whole entry, looked up): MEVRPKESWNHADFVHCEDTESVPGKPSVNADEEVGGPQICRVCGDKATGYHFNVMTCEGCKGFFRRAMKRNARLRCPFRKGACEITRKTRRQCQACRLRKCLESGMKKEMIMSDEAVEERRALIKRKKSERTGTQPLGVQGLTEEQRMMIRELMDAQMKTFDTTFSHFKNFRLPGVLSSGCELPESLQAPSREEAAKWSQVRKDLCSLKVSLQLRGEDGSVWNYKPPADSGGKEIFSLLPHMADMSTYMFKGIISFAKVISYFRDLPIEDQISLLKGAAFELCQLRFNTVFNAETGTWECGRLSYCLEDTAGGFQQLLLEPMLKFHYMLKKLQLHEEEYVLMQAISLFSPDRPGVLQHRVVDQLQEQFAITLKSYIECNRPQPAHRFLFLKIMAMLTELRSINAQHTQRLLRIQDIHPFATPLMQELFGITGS
Chain of Thyrotropin receptor (Homo sapiens) (P16473 whole entry, looked up): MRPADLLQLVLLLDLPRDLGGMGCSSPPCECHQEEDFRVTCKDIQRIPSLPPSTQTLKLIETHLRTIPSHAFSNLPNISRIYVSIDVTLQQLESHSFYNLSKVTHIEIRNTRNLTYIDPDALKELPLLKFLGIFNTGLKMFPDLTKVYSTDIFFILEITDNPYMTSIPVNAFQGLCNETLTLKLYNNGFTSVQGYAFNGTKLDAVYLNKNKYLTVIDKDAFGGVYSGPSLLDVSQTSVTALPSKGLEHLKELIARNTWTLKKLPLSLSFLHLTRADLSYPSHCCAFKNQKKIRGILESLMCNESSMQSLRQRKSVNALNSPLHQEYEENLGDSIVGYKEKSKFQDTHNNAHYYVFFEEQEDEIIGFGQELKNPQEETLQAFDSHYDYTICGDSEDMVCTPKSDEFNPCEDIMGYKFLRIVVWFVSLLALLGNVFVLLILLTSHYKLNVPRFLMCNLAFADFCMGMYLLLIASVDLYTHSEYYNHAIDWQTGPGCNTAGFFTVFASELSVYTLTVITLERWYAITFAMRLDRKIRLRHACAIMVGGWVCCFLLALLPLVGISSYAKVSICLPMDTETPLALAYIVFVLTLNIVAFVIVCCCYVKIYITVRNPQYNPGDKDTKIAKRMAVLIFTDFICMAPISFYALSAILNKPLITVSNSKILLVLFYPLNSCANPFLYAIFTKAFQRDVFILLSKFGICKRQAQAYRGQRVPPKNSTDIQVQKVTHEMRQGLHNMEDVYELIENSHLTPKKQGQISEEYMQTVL
Chain of Nuclear receptor subfamily 1 group I member 2 (Rattus norvegicus) (Q9R1A7 whole entry, looked up): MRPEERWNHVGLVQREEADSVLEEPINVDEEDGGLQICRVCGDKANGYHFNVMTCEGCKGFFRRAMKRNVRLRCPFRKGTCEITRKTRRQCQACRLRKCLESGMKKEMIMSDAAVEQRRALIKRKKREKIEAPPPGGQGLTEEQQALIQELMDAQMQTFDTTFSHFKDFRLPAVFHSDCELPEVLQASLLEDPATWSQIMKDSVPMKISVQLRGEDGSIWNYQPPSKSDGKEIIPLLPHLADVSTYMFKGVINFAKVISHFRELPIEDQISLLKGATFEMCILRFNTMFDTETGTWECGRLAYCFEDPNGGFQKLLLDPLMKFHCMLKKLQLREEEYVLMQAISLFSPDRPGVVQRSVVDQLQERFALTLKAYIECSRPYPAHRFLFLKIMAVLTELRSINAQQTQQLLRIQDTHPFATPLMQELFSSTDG

With `CCCCCc1cc(O)cc(O)c1`, the outcome in assay [1] and in assay [6] was inactive. Further, the Potency entry in assay [2], in assay [4], in assay [5], in assay [7], in [8] and in assay [9] was “inactive” each time. The Potency result in [10] is “inactive”. The Potency in assay [3] is 68.9 µM (active) and 21.7 µM (active); in assay [11], 48.6 µM (active); in [12] it was 61.4 µM (active) and 30.6 µM (active).
Regarding `CCOC(=S)S`, the compound was classed as inactive in assay [1] and in assay [6]. Besides, the Potency result in assay [2], in assay [4], in assay [5], in assay [9], in assay [15] and in assay [11] was “inactive” in each case. The Potency is 4.86 µM (active) in assay [13]; 4.86 µM (active) in assay [14]; 61.1 µM (active) and 23.1 µM (active) in assay [16]; 61.1 µM (active) in [10].
Consider `CCC(=O)O[C@H]1CC[C@H]2[C@@H]3CCC4=CC(=O)CC[C@]4(C)[C@H]3CC[C@]12C`, for which the compound was classed as inactive in assay [1], in [6], in assay [18] and in [19]. Moreover, the Potency result in [2], in [13], in assay [4], in assay [5], in assay [9] and in assay [15] was “inactive” throughout. The Potency entry in assay [16], in assay [10] and in [12] was “inactive” throughout. In [3], the Potency is 486 nM (active). In assay [17], the max activation is -2.06% (inactive).
As to `C[C@]12CCC(=O)C(O)=C1CC[C@@H]1[C@@H]2CC[C@]2(C)C(=O)CC[C@@H]12`, the Potency result in [2], in assay [20], in [14], in assay [4], in assay [5] and in assay [9] was “inactive” each time. The Potency entry in assay [15], in assay [16] and in assay [10] was “inactive” each time. In addition, the compound was classed as inactive in [6], in [18] and in assay [19]. The Potency in assay [12] was 54.5 µM (active) and inactive. Besides, the max activation in [17] was -2.61% (inactive).
On to `C#CCOS(=O)OC1CCCCC1Oc1ccc(C(C)(C)C)cc1` (stereo not given), for which the compound was called inactive in assay [1] and in [6]. Also, the Potency in assay [2] is 30.7 µM (active) and 48.6 µM (active); in assay [9], 7.08 µM (active) and 7.7 µM (active); in assay [16], 1.94 µM (active) and 1.93 µM (active); in [12], 8.64 µM (active) and 6.86 µM (active). Also, the Potency entry in assay [13], in assay [4], in [5], in assay [7], in assay [8] and in assay [15] was “inactive” each time. Moreover, the Potency entry in assay [10] is “inactive”.
As for `Nc1ccc(Cl)cc1N`, the compound was classed as inactive in assay [1]. The Potency result in [2], in assay [13], in [14], in assay [4], in [5] and in [7] was “inactive” in each case. Moreover, the Potency result in [8], in assay [9] and in assay [10] was “inactive” in each case. The Potency is 7.92 µM (active) in assay [11]; 31.9 µM (active) and 4.33 µM (active) in assay [12].
For `Brc1ccc(Oc2cc(Br)c(Br)cc2Br)c(Br)c1`, the Potency entry in [2], in assay [20], in [13], in assay [4], in assay [5] and in assay [7] was “inactive” in each case. Moreover, the Potency entry in assay [8], in [9], in [15], in [10] and in [11] was “inactive” each time. The Potency in assay [14] was 38.6 µM (active) and 43.6 µM (active); in assay [12], 17.2 µM (active) and 30.9 µM (active). Moreover, the call in [6] was inactive.
Take `CCCCCCOC(=O)c1ccccc1C(=O)OCCCCCC`: the compound was called inactive in assay [1] and in [6]. Moreover, the Potency result in [2], in assay [13], in assay [14], in assay [4], in assay [5] and in assay [7] was “inactive” each time. Besides, the Potency result in [8], in assay [9], in assay [15], in assay [16], in assay [10] and in assay [11] was “inactive” throughout. In addition, the Potency in assay [12] is 55.6 µM (active) and inactive.
In the case of `Nc1ccc(-c2ccc(N)c(N)c2)cc1N`, the Potency in [2] is 54.3 µM (active); in assay [3] it was 48.4 µM (active) and 24.3 µM (active); in assay [16] it was 68.4 µM (active) and 61.1 µM (active); in [11], 48.4 µM (active); in assay [12], 24.3 µM (active). Moreover, the Potency result in assay [13], in [14], in assay [4], in assay [5], in [9] and in assay [15] was “inactive” in each case. For the same compound, in assay [10], the Potency result is “inactive”. In assay [6], the outcome was inactive.
